From PubChem BioAssay (NCI) come the findings set out here.

This is part of a sample that, as a whole, favours compounds with a hit. Of some 83,000 tested, about 20% had one in any assay.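 Cell lines were cultured in 96-well plates, exposed to a single compound concentration, and assessed for percent growth 48 hours later.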 A number with no mark means an inactive call. Activity calls are given as the source filed them. Rule for the calls: active = growth percent below 10; inactive = the rest.

In one test the test system is NCI-H23 lung. In words: NCI-60 one-dose screen, 48 h (100 = growth as untreated, 0 = no growth, -100 = all killed). Particulars: 10 µM unless noted.
Take `C/C=C(\C)C(C(=O)NC1CCCCC1)N(C(=O)C1CCc2cc(F)ccc2O1)c1ccc(Cl)cc1` (stereo not drawn): the growth was 103%.

As for `N=C(N)c1ccc(-c2cc(Cl)cc(Cl)c2)cn1`, the growth is 97.6%.

`COc1ccc(-c2cc(-c3ccccc3)nc(SCCCC(=O)NO)n2)cc1OC`: the growth is -2.44% (active).

As to `CCC(C)/C(=C\C#N)NCCCN/C(=C/C#N)C(C)CC` (stereo not drawn), the growth is 97.3%.

On to `CC1=C(C#N)C(=O)NC(C)C1` (stereo not drawn), for which the growth is 92.8%.

For `COc1cccc(/C=C2\Oc3cc(OCCCN4CCCC4)ccc3C2=O)c1OC`, the growth is 96.8%.

`COc1cc(C2C3=C(COC3=O)Nc3cc4c(cc32)CCC4)cc2c1OCO2` (stereo not drawn): the growth was 19.6%.

With `CCN(CC)c1ccc(/C=C2\Oc3ccc(O)c(I)c3C2=O)cc1`, the growth is 67.5%.

For `C=C(C)[C@@H]1CC[C@]2(C(=O)O)CC[C@]3(C)[C@H](CC[C@@H]4[C@@]5(C)C[C@@H](CC#Cc6ccc(C(F)(F)F)cc6)[C@H](O)C(C)(C)[C@@H]5CC[C@]43C)[C@@H]12`, the growth is 2.55% (active).

Take `COc1ccc2c(c1)[nH]c(=O)c1c3cccc(F)c3cn21`: the growth was 46.8%.

For `CCOC(=O)C1=C(C)NC(C)=C(C(=O)OCC)C1(C)C`, the growth is 113%.

`COc1cccc(/C=C/C(=O)Nc2cc(OC)c3c(c2)OCO3)c1`: the growth was 97.1%.

As to `COc1cccc(-c2nc3sccn3c2-c2ccnc(NCCCNS(=O)(=O)c3ccc(F)cc3)c2)c1`, the growth was 30.6%.

Take `COc1ccc(S(=O)(=O)Nc2cc(/C=C\c3cc(OC)c(OC)c(OC)c3)cc(OC)c2OC)cc1`: the growth was 36.2%.

For the compound `Cc1ccc(C(=O)NCCCNc2nccc(-n3ccc4cccnc43)n2)cc1`, the growth is 102%.

Turning to `N/C(=N\C(N)=N\c1nc2ccccc2s1)c1ccncc1`, the growth is 77.7%.

For `COC(=O)c1nc(-c2ccccc2)oc1S(=O)(=O)N1CCN(c2cccc(Cl)c2)CC1`, the growth was 97.4%.

Consider `CCCCCCCCC(C)OC(=O)c1nn(C(C)=O)c2ccccc12` (stereo not drawn), for which the growth was 89.3%.

As to `Cc1ccc(N2CCN(C(C)C(N)=O)CC2)cc1` (stereo not drawn), the growth is 104%.

In the case of `COc1ccc(S(=O)(=O)NCCCNc2nccc(-c3c(-c4cccc([N+](=O)[O-])c4)nc4sccn34)n2)cc1`, the growth was 47.3%.

In the case of `COc1ccc(-n2c(=S)sc3c(Cl)nc(C)nc32)c(OC)c1`, the growth was 31.8%.

For `N[C@@H]1CCN(C(=O)c2cc3cc(Cl)c(F)c(F)c3[nH]2)C1`, the growth was 92.8%.

For the compound `C=C[C@@H]1C[C@@H]2Cc3cc(F)ccc3N1O2`, the growth is 103%.

As to `CCCCN(CCCC)C(=O)CC`, the growth is 102%.

For the compound `CC12CCC3C4(C)COC(c5ccco5)OC4CCC3(C)C1CC(C1=CCOC1=O)O2` (stereo not drawn), the growth was 103%.

Take `CCCCN(CCCC)C(=N)c1ccnc2ccccc12`: the growth is 108%.

Regarding `C=C1C(=O)O[C@H]2[C@H]1CC/C(Cn1cc(CNC(=O)c3cc4ccccc4[nH]3)nn1)=C\CC[C@@]1(C)O[C@@H]21`, the growth was 84.1%.

For the compound `NC(=O)CCCN1C/C(=C\c2ccccc2)C(=O)c2ccccc21`, the growth was 95.6%.

Consider `COc1cc(/C=C/C(=O)N2CCN(C(=O)/C=C/c3cc(OC)c(OC)c(OC)c3)CC2)cc(OC)c1OC`, for which the growth was 104%.

For the compound `COc1ccc(Nc2ncccc2C(=O)NCc2cn(Cc3cccc(Oc4ccccc4)c3)nn2)cc1`, the growth was 54.6%.

Turning to `c1ccc(-c2nnc(-c3ccccn3)s2)nc1`, the growth was 79.6%.

For `C=C1CCC2C(C)(CO)C(O)CCC2(C)C1CC(NCc1ccccc1)C1=CCOC1=O` (stereo not drawn), the growth is 98.9%.

Take `CCCCCCCCCCCC(=O)NCCC[N+](C)(C)CC(=O)[O-]`: the growth is 93.2%.

For `CC(C)CSc1nc(NN)c(C#N)c(-c2ccc(F)cc2)n1`, the growth was 70.4%.

As for `O=c1[nH]c(-c2ccccc2)nc(CN2CCCCC2)c1O`, the growth is 103%.

Consider `Cc1ccc(S(=O)(=O)Nc2c(Br)cc(Br)cc2C(N)=O)cc1`, for which the growth was 96%.

Turning to `Nc1nc(-c2ccccc2)c(CCCOc2ccc(NC(=O)CBr)cc2)c(=O)[nH]1`, the growth is 94.4%.

Turning to `Nc1cccc(-c2nc3sccn3c2-c2ccnc(NCCNS(=O)(=O)c3ccc(C(F)(F)F)cc3)n2)c1`, the growth is 56%.

With `Cc1ccc(-c2nc(C#N)c(S(=O)(=O)n3nc(-c4ccccc4)cc3N)o2)cc1`, the growth is 97.4%.

For another test, the system named is NCI-H226 lung. The description is as above. Particulars: 10 µM unless noted.
For `C/C=C(\C)C(C(=O)NC1CCCCC1)N(C(=O)C1CCc2cc(F)ccc2O1)c1ccc(Cl)cc1` (stereo not drawn), the growth was 93.7%.

In the case of `N=C(N)c1ccc(-c2cc(Cl)cc(Cl)c2)cn1`, the growth was 82.4%.

As for `COc1ccc(-c2cc(-c3ccccc3)nc(SCCCC(=O)NO)n2)cc1OC`, the growth was 10.4%.

`CCC(C)/C(=C\C#N)NCCCN/C(=C/C#N)C(C)CC` (stereo not drawn): the growth was 103%.

In the case of `CC1=C(C#N)C(=O)NC(C)C1` (stereo not drawn), the growth is 111%.

With `COc1cccc(/C=C2\Oc3cc(OCCCN4CCCC4)ccc3C2=O)c1OC`, the growth is 86%.

As to `COc1cc(C2C3=C(COC3=O)Nc3cc4c(cc32)CCC4)cc2c1OCO2` (stereo not drawn), the growth is 31.9%.

For the compound `CCN(CC)c1ccc(/C=C2\Oc3ccc(O)c(I)c3C2=O)cc1`, the growth was 88.8%.

On to `C=C(C)[C@@H]1CC[C@]2(C(=O)O)CC[C@]3(C)[C@H](CC[C@@H]4[C@@]5(C)C[C@@H](CC#Cc6ccc(C(F)(F)F)cc6)[C@H](O)C(C)(C)[C@@H]5CC[C@]43C)[C@@H]12`, for which the growth was 3.81% (active).

On to `COc1ccc2c(c1)[nH]c(=O)c1c3cccc(F)c3cn21`, for which the growth was 45.3%.

For the compound `CCOC(=O)C1=C(C)NC(C)=C(C(=O)OCC)C1(C)C`, the growth is 98.8%.

With `COc1cccc(/C=C/C(=O)Nc2cc(OC)c3c(c2)OCO3)c1`, the growth was 99.2%.

As for `COc1cccc(-c2nc3sccn3c2-c2ccnc(NCCCNS(=O)(=O)c3ccc(F)cc3)c2)c1`, the growth is 27.5%.

For the compound `COc1ccc(S(=O)(=O)Nc2cc(/C=C\c3cc(OC)c(OC)c(OC)c3)cc(OC)c2OC)cc1`, the growth is 35.2%.

As for `Cc1ccc(C(=O)NCCCNc2nccc(-n3ccc4cccnc43)n2)cc1`, the growth was 93.4%.

As for `N/C(=N\C(N)=N\c1nc2ccccc2s1)c1ccncc1`, the growth was 76.1%.

On to `COC(=O)c1nc(-c2ccccc2)oc1S(=O)(=O)N1CCN(c2cccc(Cl)c2)CC1`, for which the growth was 93.9%.

For `CCCCCCCCC(C)OC(=O)c1nn(C(C)=O)c2ccccc12` (stereo not drawn), the growth was 105%.

On to `Cc1ccc(N2CCN(C(C)C(N)=O)CC2)cc1` (stereo not drawn), for which the growth was 109%.

For `COc1ccc(S(=O)(=O)NCCCNc2nccc(-c3c(-c4cccc([N+](=O)[O-])c4)nc4sccn34)n2)cc1`, the growth is 34.8%.

For `COc1ccc(-n2c(=S)sc3c(Cl)nc(C)nc32)c(OC)c1`, the growth was 100%.

Take `N[C@@H]1CCN(C(=O)c2cc3cc(Cl)c(F)c(F)c3[nH]2)C1`: the growth was 75%.

With `C=C[C@@H]1C[C@@H]2Cc3cc(F)ccc3N1O2`, the growth is 120%.

In the case of `CCCCN(CCCC)C(=O)CC`, the growth was 104%.

As for `CC12CCC3C4(C)COC(c5ccco5)OC4CCC3(C)C1CC(C1=CCOC1=O)O2` (stereo not drawn), the growth was 101%.

For `CCCCN(CCCC)C(=N)c1ccnc2ccccc12`, the growth was 116%.

`C=C1C(=O)O[C@H]2[C@H]1CC/C(Cn1cc(CNC(=O)c3cc4ccccc4[nH]3)nn1)=C\CC[C@@]1(C)O[C@@H]21`: the growth is 101%.

Regarding `NC(=O)CCCN1C/C(=C\c2ccccc2)C(=O)c2ccccc21`, the growth is 86.4%.

As for `COc1cc(/C=C/C(=O)N2CCN(C(=O)/C=C/c3cc(OC)c(OC)c(OC)c3)CC2)cc(OC)c1OC`, the growth was 100%.

Regarding `COc1ccc(Nc2ncccc2C(=O)NCc2cn(Cc3cccc(Oc4ccccc4)c3)nn2)cc1`, the growth was 71.7%.

As to `c1ccc(-c2nnc(-c3ccccn3)s2)nc1`, the growth is 96.8%.

Consider `C=C1CCC2C(C)(CO)C(O)CCC2(C)C1CC(NCc1ccccc1)C1=CCOC1=O` (stereo not drawn), for which the growth was 100%.

In the case of `CCCCCCCCCCCC(=O)NCCC[N+](C)(C)CC(=O)[O-]`, the growth is 93.8%.

For the compound `CC(C)CSc1nc(NN)c(C#N)c(-c2ccc(F)cc2)n1`, the growth was 80.3%.

For the compound `O=c1[nH]c(-c2ccccc2)nc(CN2CCCCC2)c1O`, the growth was 108%.

As to `Cc1ccc(S(=O)(=O)Nc2c(Br)cc(Br)cc2C(N)=O)cc1`, the growth is 102%.

On to `Nc1nc(-c2ccccc2)c(CCCOc2ccc(NC(=O)CBr)cc2)c(=O)[nH]1`, for which the growth was 100%.

In the case of `Nc1cccc(-c2nc3sccn3c2-c2ccnc(NCCNS(=O)(=O)c3ccc(C(F)(F)F)cc3)n2)c1`, the growth was 29.3%.

With `Cc1ccc(-c2nc(C#N)c(S(=O)(=O)n3nc(-c4ccccc4)cc3N)o2)cc1`, the growth was 78.3%.
